Test results from PubChem BioAssay (EPA / NIEHS).
Where “and” joins values, the source holds several entries; their conditions need not be identical. Equal entries are not always repeated. Some structures have more than one record in an assay (separate samples or runs), and their calls can disagree. Calls of active or inactive are those of the source. The calls were made as follows: active = hit-call score of the fitted dose curve at least 0.9, where 1 is the maximum; inactive = score below 0.9.

Columns and labels:
[1] = biological target: Bile acid receptor (Homo sapiens) (UniProt Q96RI1); assay: ATG_IR1_CIS: Attagene CIS-FACTORIAL HepG2 Assay for human Nuclear Receptor Subfamily 1 Group H Member 4 (NR1H4), IR1 submotif (AID 2282946); details: IR1 reporter transcription, actives raise or lower the signal
Outline: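 Cells (human HepG2) carry transiently transfected cis-promoter reporter transcription units. Compounds are incubated 24 h, total RNA is reverse-transcribed and amplified, and labelled fragments are resolved by capillary electrophoresis. Curves use DMSO as baseline.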

[2] = ATG_GRE_CIS: Attagene CIS-FACTORIAL HepG2 Assay for human Glucocorticoid Response Elements (GRE) (AID 2282947); details: HepG2 GRE cis-reporter, Attagene multiplex mRNA; actives raise or lower the signal
Outline: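 Transient MRTU transfection of human HepG2 liver cells; cis-regulated reporters report endogenous factors. 24 h dosing → RNA isolation → RT-PCR → 6-FAM primer extension → HpaI cut → CE fragment analysis. Bidirectional fit, DMSO negative control.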

[3] = ATG_ISRE_CIS: Attagene CIS-FACTORIAL HepG2 Assay for human Interferon Regulatory Factor 1 (IRF1) binding to an Interferon-Stimulated Response Element (ISRE) (AID 2282948); details: HepG2 ISRE cis-reporter (Attagene), mRNA transcription readout; actives raise or lower the signal
Outline: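 Transfected HepG2 (multiple reporter transcription units, cis elements) dosed 24 h. RNA → oligo(dT) RT → PCR → 6-FAM primer extension → HpaI → CE. DMSO = negative control/baseline.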

[4] = ATG_M_32_CIS: Attagene CIS-FACTORIAL HepG2 Assay for M32 Transcription Factor (Internal Marker) (AID 2282949); details: HepG2 Attagene cis-factorial M32 reporter, mRNA; actives raise or lower the signal;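 also: background control marker of the multiplexed CIS panel rather than a real target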
Outline: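 Fluorescent capillary electrophoresis peaks of HpaI-digested, FAM-labelled RT-PCR reporter products give the signal. Source: transiently transfected human liver HepG2 cells, 24 h after chemical dosing; bidirectional fitting against DMSO.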

[5] = ATG_M_06_CIS: Attagene CIS-FACTORIAL HepG2 Assay for M06 Transcription Factor (Internal Marker) (AID 2282950); details: HepG2 Attagene CIS-FACTORIAL M06 internal marker reporter; actives raise or lower the signal
Outline: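 Steps: transfect HepG2 with multiplexed cis-element reporter constructs; dose chemical 24 h; extract RNA with DNase treatment; reverse-transcribe, PCR-amplify, 6-FAM label, HpaI digest; separate fragments by capillary electrophoresis. Activity fitted both directions versus DMSO.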

[6] = biological target: Hypoxia-inducible factor 1-alpha (Homo sapiens) (UniProt Q16665); assay: ATG_HIF1a_CIS: Attagene CIS-FACTORIAL HepG2 Assay for human Hypoxia Inducible Factor 1 (HIF1A) (AID 2282951); details: HepG2 Attagene cis-factorial HIF1a reporter transcription; actives raise or lower the signal
Outline: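 HepG2 cells transiently transfected with multiple cis-regulated reporter transcription units measure endogenous transcription factor activity. After 24 h exposure, reporter mRNA is quantified by RT-PCR with 6-FAM labelling, HpaI digestion and capillary electrophoresis. Bidirectional fitting against DMSO.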

[7] = biological target: Hepatocyte nuclear factor 6 (Homo sapiens) (UniProt Q9UBC0); assay: ATG_HNF6_CIS: Attagene CIS-FACTORIAL HepG2 Assay for human Hepatocyte Nuclear Factor 6 (HNF6) (AID 2282952); details: HepG2 Attagene cis-factorial HNF6 reporter transcription; actives raise or lower the signal
Outline: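 Cells are HepG2 carrying transiently transfected cis-promoter reporter units. Treatment lasts 24 h, after which reporter transcripts are reverse-transcribed, amplified, FAM-labelled and sized by capillary electrophoresis. DMSO serves as baseline.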

[8] = biological target: Heat shock factor protein 1 (Homo sapiens) (UniProt Q00613); assay: ATG_HSE_CIS: Attagene CIS-FACTORIAL HepG2 Assay for human Heat Shock Transcription Factor 1 (HSE) (AID 2282953); details: HepG2 HSE cis-reporter, Attagene RNA transcription; actives raise or lower the signal
Outline: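 Cells were transfected with cis-element-driven reporter constructs, dosed for 24 h, then total RNA was reverse-transcribed and reporter cDNA amplified, FAM-labelled and digested with HpaI. Fragments were resolved by capillary electrophoresis; gain or loss was fitted against DMSO.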

[9] = ATG_MRE_CIS: Attagene CIS-FACTORIAL HepG2 Assay for human Metal Responsive Element (MRE) (AID 2282954); details: HepG2 MRE cis-reporter transcription, Attagene multiplex; actives raise or lower the signal
Outline: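 Transient MRTU transfection of HepG2 (FuGene 6); 24 h dosing; total RNA → oligo(dT) RT, PCR, 6-FAM primer extension, HpaI cut, CE. Bidirectional fit vs DMSO.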

[10] = ATG_PBREM_CIS: Attagene CIS-FACTORIAL HepG2 Assay for human Phenobarbital-responsive Enhancer Module (PBREM) (AID 2282955); details: HepG2 PBREM cis-reporter, Attagene multiplexed transcription; actives raise or lower the signal
Outline: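 HepG2 cells transiently transfected with multiple cis-regulated reporter units measure endogenous transcription factor activity; 24 h compound exposure. Reporter mRNA quantified by RT-PCR, fluorescent labelling, HpaI digestion and capillary electrophoresis; bidirectional fit versus DMSO.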

[11] = biological target: Paired box protein Pax-6 (Homo sapiens) (UniProt P26367); assay: ATG_Pax6_CIS: Attagene CIS-FACTORIAL HepG2 Assay for human Paired Box 6 (PAX6) (AID 2282956); details: HepG2 CIS-FACTORIAL PAX6 reporter transcription, RNA readout; actives raise or lower the signal
Outline: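 Transient MRTU transfection of HepG2 → compound exposure 24 h → TriZol RNA, oligo(dT) RT → PCR, 6-FAM primer extension, HpaI cut → capillary electrophoresis; activity fitted both directions against DMSO.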

[12] = ATG_PXRE_CIS: Attagene CIS-FACTORIAL HepG2 Assay for human Pregnane X Receptor Element (PXRE) (AID 2282957); details: HepG2 Attagene CIS-FACTORIAL PXRE reporter, mRNA; actives raise or lower the signal
Outline: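 Multiplexed cis-reporter assay in transiently transfected human HepG2 cells; 24 h chemical exposure. Reporter transcripts quantified by RT-PCR with fluorescent labeling and capillary electrophoresis.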

[13] = ATG_PPRE_CIS: Attagene CIS-FACTORIAL HepG2 Assay for human Peroxisome Proliferator-activated Response Element (PPRE) (AID 2282958); details: HepG2 PPRE cis-element reporter, Attagene transcription factor profiling; actives raise or lower the signal
Outline: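 HepG2 cells are transiently transfected with multiplexed cis-promoter reporter units to report endogenous PPAR activity. After 24 h dosing, reporter mRNA is read by RT-PCR and capillary electrophoresis. Fitting is bidirectional against DMSO.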

[14] = ATG_RORE_CIS: Attagene CIS-FACTORIAL HepG2 Assay for human RAR-related Orphan Receptor Element (RORE) (AID 2282959); details: HepG2 Attagene cis-factorial RORE reporter, mRNA; actives raise or lower the signal
Outline: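 HepG2 cells carrying transiently transfected cis-regulated reporter units; RORE-driven reporter mRNA quantified 24 h post-dosing by RT-PCR, 6-FAM primer extension, HpaI digestion and capillary electrophoresis. Bidirectional fit versus DMSO.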

[15] = ATG_Sox_CIS: Attagene CIS-FACTORIAL HepG2 Assay for human SRY-box transcription factor (SOX) (AID 2282960); details: HepG2 Attagene cis-factorial SOX reporter, mRNA; actives raise or lower the signal
Outline: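 HepG2 cells transiently transfected with multiple cis-regulated reporter units, then dosed for 24 h. Reporter mRNA quantified by RT-PCR, fluorescent labelling, HpaI digestion and capillary electrophoresis; bidirectional fit versus DMSO.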

[16] = biological target: Transcription factor Sp1 (Homo sapiens) (UniProt P08047); assay: ATG_Sp1_CIS: Attagene CIS-FACTORIAL HepG2 Assay for human Specificity Protein 1 (Sp1) (AID 2282961); details: HepG2 Sp1 cis-reporter transcription, actives raise or lower the signal
Outline: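 HepG2 cells transiently transfected with multiplexed cis-regulated reporter constructs, chemical exposure 24 h. Reporter mRNA quantified by RT-PCR with capillary electrophoresis; bidirectional fit relative to DMSO.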

[17] = ATG_SREBP_CIS: Attagene CIS-FACTORIAL HepG2 Assay for human Sterol Regulatory Element Binding (SREBP) (AID 2282962); details: HepG2 Attagene cis-factorial SREBP reporter, mRNA; actives raise or lower the signal
Outline: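 Transfected HepG2 (cis-regulated reporter library, endogenous TFs) → compound 24 h → total RNA → oligo(dT) RT → reporter-specific PCR → FAM primer extension, HpaI cut → CE fluorescence. Fit bidirectional vs DMSO.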

[18] = biological target: Signal transducer and activator of transcription 3 (Homo sapiens) (UniProt P40763); assay: ATG_STAT3_CIS: Attagene CIS-FACTORIAL HepG2 Assay for human Signal Transducer and Activator of Transcription 3 (STAT3) (AID 2282963); details: HepG2, Attagene cis-factorial STAT3 reporter transcription; actives raise or lower the signal
Outline: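 Endogenous STAT3-responsive cis-element activity was read in transiently transfected HepG2 cells after 24 h treatment. Reporter transcripts were quantified via RT-PCR and capillary electrophoresis, with DMSO as negative control and bidirectional curve fitting.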

[19] = ATG_TA_CIS: Attagene CIS-FACTORIAL HepG2 Assay for human TA Basal Promoter (AID 2282964); details: HepG2 Attagene CIS-factorial TA basal promoter reporter; actives raise or lower the signal
Outline: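 Steps: transfect HepG2 with MRTUs; dose 24 h; isolate RNA, DNase-treat, reverse-transcribe; PCR and FAM-label reporter cDNA; digest with HpaI 2h at 37 C; run capillary electrophoresis. Activity fitted both directions against DMSO.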

[20] = ATG_TCF_b_cat_CIS: Attagene CIS-FACTORIAL HepG2 Assay for human T-Cell-Factor with beta-catenin (TCF/b-cat) (AID 2282965); details: HepG2 TCF/beta-catenin cis-reporter transcription, actives raise or lower the signal
Outline: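 Measured: reporter mRNA in HepG2 transiently transfected with cis-promoter reporter units, 24 h after chemical addition. Fitting was bidirectional, DMSO as negative control.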

Measured: AC50

Signal transducer and activator of transcription 3 (Homo sapiens), sequence (P40763 whole entry, looked up): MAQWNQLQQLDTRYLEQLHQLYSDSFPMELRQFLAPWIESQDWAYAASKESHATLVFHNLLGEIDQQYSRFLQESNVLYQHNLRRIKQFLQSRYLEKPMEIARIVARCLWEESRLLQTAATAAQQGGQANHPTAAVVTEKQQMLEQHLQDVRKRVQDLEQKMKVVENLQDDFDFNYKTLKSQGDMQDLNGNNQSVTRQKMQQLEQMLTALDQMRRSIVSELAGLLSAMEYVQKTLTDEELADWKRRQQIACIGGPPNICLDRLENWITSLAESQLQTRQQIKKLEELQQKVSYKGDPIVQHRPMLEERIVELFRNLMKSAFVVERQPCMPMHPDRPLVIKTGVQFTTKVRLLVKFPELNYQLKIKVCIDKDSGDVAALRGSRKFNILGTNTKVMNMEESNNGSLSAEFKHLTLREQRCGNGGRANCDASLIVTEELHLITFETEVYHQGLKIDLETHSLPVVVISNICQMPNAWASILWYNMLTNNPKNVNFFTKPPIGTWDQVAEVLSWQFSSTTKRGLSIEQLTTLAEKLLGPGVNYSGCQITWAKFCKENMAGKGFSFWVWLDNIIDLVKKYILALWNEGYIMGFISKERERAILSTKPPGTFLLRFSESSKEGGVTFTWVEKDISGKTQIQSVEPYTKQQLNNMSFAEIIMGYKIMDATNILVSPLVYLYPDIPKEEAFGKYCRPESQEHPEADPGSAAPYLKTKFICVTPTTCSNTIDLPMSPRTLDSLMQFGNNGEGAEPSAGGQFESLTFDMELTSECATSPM
Transcription factor Sp1 (Homo sapiens), sequence (P08047 whole entry, looked up): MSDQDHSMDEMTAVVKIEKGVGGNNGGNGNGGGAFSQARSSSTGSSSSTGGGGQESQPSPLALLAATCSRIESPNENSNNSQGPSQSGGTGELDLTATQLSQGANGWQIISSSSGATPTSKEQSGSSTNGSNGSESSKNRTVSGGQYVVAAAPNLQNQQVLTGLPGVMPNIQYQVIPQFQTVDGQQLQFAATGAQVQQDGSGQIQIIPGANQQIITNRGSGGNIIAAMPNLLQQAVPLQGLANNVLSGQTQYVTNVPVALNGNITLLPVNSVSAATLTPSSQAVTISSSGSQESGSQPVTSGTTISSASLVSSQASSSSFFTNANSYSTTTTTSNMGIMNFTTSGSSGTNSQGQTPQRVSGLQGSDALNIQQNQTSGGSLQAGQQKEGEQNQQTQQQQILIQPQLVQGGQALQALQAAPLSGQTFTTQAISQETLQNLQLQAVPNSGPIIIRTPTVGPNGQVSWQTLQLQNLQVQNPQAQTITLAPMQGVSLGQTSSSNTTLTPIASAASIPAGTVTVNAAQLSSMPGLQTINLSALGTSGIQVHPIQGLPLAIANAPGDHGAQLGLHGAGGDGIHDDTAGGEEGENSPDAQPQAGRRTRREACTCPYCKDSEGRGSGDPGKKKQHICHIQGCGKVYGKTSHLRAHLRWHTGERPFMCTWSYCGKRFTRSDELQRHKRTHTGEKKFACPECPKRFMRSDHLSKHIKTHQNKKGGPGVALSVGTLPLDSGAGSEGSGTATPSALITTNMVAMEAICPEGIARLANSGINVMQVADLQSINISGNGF
Hypoxia-inducible factor 1-alpha (Homo sapiens), sequence (Q16665 whole entry, looked up): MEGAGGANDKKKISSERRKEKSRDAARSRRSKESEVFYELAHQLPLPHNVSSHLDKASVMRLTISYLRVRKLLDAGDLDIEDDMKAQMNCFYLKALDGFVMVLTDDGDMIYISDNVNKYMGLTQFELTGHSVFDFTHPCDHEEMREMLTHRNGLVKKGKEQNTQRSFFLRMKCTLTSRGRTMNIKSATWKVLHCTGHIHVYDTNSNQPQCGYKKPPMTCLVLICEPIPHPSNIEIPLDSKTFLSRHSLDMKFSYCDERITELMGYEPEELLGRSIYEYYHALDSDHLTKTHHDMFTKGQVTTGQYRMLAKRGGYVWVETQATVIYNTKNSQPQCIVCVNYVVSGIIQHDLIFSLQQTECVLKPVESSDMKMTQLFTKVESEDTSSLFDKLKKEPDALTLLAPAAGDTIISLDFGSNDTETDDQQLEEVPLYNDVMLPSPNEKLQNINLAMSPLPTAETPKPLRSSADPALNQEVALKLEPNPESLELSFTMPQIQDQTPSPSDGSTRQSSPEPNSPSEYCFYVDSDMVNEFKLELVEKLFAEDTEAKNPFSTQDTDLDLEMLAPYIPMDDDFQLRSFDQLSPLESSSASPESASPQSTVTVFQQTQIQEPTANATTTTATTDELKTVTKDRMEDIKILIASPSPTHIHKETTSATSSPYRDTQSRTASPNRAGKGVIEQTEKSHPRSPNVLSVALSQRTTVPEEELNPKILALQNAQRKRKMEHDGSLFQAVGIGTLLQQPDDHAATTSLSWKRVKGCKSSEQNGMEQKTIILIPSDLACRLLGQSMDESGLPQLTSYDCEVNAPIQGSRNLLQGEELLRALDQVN
Bile acid receptor (Homo sapiens), sequence (Q96RI1 whole entry, looked up, the tested form may be a part): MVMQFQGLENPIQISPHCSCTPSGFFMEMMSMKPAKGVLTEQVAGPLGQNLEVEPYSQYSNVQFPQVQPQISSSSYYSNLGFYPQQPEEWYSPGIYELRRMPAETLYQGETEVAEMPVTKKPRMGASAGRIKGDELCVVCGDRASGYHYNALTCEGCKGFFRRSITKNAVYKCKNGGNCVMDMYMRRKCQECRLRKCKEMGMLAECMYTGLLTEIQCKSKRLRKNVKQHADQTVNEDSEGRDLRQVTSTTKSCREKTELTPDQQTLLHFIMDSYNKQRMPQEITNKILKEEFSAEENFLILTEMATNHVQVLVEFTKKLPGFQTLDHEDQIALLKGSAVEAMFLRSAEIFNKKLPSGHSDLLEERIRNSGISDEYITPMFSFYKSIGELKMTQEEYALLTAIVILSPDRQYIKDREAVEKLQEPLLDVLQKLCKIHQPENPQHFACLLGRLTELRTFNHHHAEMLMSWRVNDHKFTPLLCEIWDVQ
Paired box protein Pax-6 (Homo sapiens), sequence (P26367 whole entry, looked up): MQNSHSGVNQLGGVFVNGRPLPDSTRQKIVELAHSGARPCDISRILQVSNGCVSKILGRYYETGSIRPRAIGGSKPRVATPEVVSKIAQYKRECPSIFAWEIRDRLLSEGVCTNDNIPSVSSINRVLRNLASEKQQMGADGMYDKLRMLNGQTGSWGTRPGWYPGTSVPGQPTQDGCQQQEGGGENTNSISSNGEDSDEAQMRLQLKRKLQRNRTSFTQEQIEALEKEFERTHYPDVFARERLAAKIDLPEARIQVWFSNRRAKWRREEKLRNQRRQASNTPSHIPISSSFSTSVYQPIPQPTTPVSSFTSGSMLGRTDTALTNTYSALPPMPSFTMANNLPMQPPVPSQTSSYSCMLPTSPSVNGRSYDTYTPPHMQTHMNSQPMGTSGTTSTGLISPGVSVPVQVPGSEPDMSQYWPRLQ
Heat shock factor protein 1 (Homo sapiens), sequence (Q00613 whole entry, looked up, the tested form may be a part): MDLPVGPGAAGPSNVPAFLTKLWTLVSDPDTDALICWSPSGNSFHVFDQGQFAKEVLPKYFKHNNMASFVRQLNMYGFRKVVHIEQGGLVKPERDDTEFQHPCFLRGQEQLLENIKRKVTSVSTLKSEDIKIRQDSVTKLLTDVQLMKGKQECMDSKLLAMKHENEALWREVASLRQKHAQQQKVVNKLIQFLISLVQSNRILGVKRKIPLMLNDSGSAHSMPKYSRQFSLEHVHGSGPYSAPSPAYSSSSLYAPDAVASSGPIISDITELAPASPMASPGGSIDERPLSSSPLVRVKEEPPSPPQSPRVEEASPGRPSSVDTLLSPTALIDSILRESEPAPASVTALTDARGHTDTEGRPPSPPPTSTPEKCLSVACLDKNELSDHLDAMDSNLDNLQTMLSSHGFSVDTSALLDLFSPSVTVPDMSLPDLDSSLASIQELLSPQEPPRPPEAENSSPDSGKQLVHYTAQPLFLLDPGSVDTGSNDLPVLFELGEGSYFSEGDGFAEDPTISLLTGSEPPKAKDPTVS
Hepatocyte nuclear factor 6 (Homo sapiens), sequence (Q9UBC0 whole entry, looked up): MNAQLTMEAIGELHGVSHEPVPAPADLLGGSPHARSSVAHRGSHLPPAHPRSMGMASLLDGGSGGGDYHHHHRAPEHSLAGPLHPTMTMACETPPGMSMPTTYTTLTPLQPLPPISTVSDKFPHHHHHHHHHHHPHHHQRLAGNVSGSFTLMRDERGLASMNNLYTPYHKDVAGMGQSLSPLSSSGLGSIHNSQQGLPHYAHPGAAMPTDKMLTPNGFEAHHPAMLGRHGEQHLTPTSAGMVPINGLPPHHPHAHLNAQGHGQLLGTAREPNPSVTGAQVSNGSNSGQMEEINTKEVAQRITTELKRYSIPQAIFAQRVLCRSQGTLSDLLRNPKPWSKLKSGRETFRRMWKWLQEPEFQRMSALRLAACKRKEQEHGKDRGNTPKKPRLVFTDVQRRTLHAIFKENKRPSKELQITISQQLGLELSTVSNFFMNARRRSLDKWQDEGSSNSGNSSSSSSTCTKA

COC(=O)C(F)(F)C(F)(F)OC(F)(C(F)(F)F)C(F)(F)OC(F)=C(F)F (stereo not given)
inactive: [1] | [2] | [3] | [4] | [5] | [6] | [7] | [8] | [9] | [10] | [11] | [14] | [15] | [16] | [17] | [18] | [19]
active: [12] 4.84 µM and 15.2 µM and 5.55 µM | [13] 160 nM and 436 nM and 230 nM | [14] 0.451 µM

Cc1cc(C)c(C(=O)P(=O)(c2ccccc2)c2ccccc2)c(C)c1
active: [1] 12.8 µM | [2] 57.7 µM | [4] 53.1 µM | [5] 60.7 µM | [7] 50.7 µM | [8] 62.5 µM | [9] 17.9 µM | [12] 0.199 µM | [14] 51 µM | [18] 53.7 µM | [19] 45 µM
inactive: [3] | [6] | [10] | [11] | [13] | [15] | [16] | [20]

O=[N+]([O-])c1ccc(Cl)c(Cl)c1
active: [12] 49.2 µM
inactive: all other assays above

Nc1ccc([N+](=O)[O-])cc1Cl
active: [12] 67.3 µM
not listed: [13] | [20]
inactive: all other assays above

C=CC(=O)OCC(F)(F)C(F)F
active: [3] 150 µM | [9] 117 µM | [20] 89.3 µM
not listed: [13]
inactive: all other assays above

Clc1ccc(Oc2ccccc2)cc1
not listed: [19]
inactive: all other assays above

C=CC(=O)OCC(CC)(COC(=O)C=C)COC(=O)C=C
active: [1] 8.23 µM | [3] 42.4 µM | [9] 9.05 µM | [11] 15.5 µM | [16] 26.2 µM | [17] 27 µM
inactive: all other assays above
